High-throughput results from PubChem BioAssay.
An excerpt weighted towards active compounds, which were near 11% of everything screened.
IMPase inh: IMPase inhibition in cells. P97697. CHO-M1 cells, IP1 accumulation, HTRF TR-FRET ratio. inhibition (IP1 accumulation), % at 46.1 µM. 120,000 tested, under 10 active; active = well fitted curve in the direction sought with a large enough effect in the signal ratio, not every such curve was filed as active; inconclusive = small, poorly fitted or top-dose-only effect, or a change in a side signal; inactive = no such curve, though single readings can be large or run the other way; the % refers to the signal ratio;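 note: cells stimulated with carbachol in lithium chloride buffer; plate controls were DMSO basal wells for no effect and reference inhibitor wells for full effect; higher means more IMPase inhibition seen as more IP1 and lower FRET ratio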
Target sequence (P97697 whole entry, looked up): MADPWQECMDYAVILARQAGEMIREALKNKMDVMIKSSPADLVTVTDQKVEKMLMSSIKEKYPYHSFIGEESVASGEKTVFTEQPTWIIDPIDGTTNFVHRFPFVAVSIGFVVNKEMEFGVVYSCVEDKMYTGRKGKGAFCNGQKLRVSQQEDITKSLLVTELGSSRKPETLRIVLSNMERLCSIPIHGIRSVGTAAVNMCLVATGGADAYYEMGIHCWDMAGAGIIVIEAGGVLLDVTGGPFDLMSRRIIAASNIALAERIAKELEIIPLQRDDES
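Seeded CHO-M1 cells were dosed with compound at up to 46 uM, stimulated with carbachol for 30 min, then lysed in IP-One detection reagents. Higher IP1 lowers the TR-FRET signal.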
ALDH1A1 block: ALDH1A1 (human) enzyme inhibition. P00352. Purified ALDH1A1, NADH fluorescence, propionaldehyde substrate. Potency, µM (highest dose often 75.3 µM), inactives show at the top dose activity, negative = inhibition, most hits filed as inhibitors. 220,000 compounds, 7.3% hits; active = well fitted inhibition curve with a large enough effect, not every such curve was filed as active; inconclusive = small, poorly fitted or top-dose-only effect, or another doubt; inactive = no such curve, though single readings can be large or run the other way;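 note: potency is the fitted concentration of half-maximal effect; plate controls were no enzyme wells and a reference inhibitor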
IMPase Li inh: cell-permeable IMPase inhibitors with lithium potentiation; CHO-M1 cells, IP1 TR-FRET (IP-One), carbachol + lithium; 210,000 compounds, 0.35% hits; Potency, µM (top dose mostly 59.4 µM), without a hit: top-dose activity, negative = IMPase inhibition, hits mostly inhibitors;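 note: IP1 builds up when IMPase is blocked and the TR-FRET signal falls; potency is the fitted concentration of half-maximal effect; plate controls were basal vehicle for no effect and high inhibitor control for full effect; nearly all actives have a fitted effect of over 50% in size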
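Steps: plate 2000 CHO-M1 cells per well and culture 16–30 h; add compound and lithium; incubate 30 min, 37C; add d2-IP1 tracer and Eu cryptate anti-IP1 antibody in lysis buffer; read after 10 min at room temperature.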
12-hLO inh: 12-hLO (ALOX12) enzyme inhibition | P18054 | purified 12-hLO, xylenol orange hydroperoxide absorbance | Potency, µM (top dose mostly 57.1 µM), for inactives: top-dose activity change, negative = inhibition, actives largely listed as inhibitors | 150,000 compounds, 0.12% hits; note: potency is the fitted concentration of half-maximal effect; nearly all actives have a fitted effect of over 55% in size
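Hydroperoxide formation by human 12-lipoxygenase from 40 uM arachidonic acid was followed colorimetrically via ferric-xylenol orange complex, using the 573/405 nm absorbance ratio. Enzyme concentration was 150 nM, with 30 min reaction at room temperature.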
PNC assembly inh: inhibitors of perinucleolar compartment assembly. AID 2417. activity change (PNC), negative = inhibition, % at 10 µM. 140,000 compounds, 3.1% hits. PC3M PTB-GFP, PNC prevalence imaging, 16 h; stronger effect = lower value;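 active = readout at or below -70, meaning at least 70% loss of cells showing the perinucleolar compartment, a nuclear body marking cancer cells; inconclusive = readout between -30 and a set limit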;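 note: plate controls were DMSO wells for no effect and camptothecin positive control wells for full effect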
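Compounds are pinned in duplicate onto adhered PC3M cells stably expressing GFP-tagged PTB and incubated 16 h at 37 C. Cells are then fixed, nuclei stained with Hoechst, and PNC-positive cells counted.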
HPGD inh: inhibitors of human 15-hydroxyprostaglandin dehydrogenase (HPGD); P15428; purified HPGD, NADH fluorescence kinetic, PGE2 substrate; 150,000 compounds, 4.3% hits; Potency, µM, without a hit: top-dose activity change, negative = inhibition, most hits filed as inhibitors; active = well fitted inhibition curve with a large enough effect, not every such curve was filed as active; inconclusive = small, poorly fitted or top-dose-only effect, or another doubt; inactive = no such curve, though single readings can be large or run the other way; note: potency is the fitted concentration of half-maximal effect
Target sequence (P15428 whole entry, looked up): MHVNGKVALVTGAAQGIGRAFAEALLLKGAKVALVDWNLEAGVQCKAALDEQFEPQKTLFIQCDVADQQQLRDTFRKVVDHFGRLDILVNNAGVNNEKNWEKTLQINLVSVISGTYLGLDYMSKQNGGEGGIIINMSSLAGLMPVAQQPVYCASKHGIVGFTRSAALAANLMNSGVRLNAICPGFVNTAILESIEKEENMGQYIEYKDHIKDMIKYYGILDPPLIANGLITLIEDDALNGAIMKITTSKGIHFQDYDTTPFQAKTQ
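NADH formation kinetics: reaction with 30 uM PGE2 and 1 mM NAD+ (final), 20 nM enzyme, Tris-HCl pH 8 with Tween 20, after 15 min compound preincubation at room temperature. Fluorescence change, last versus first of five reads.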
The depositor's hits bear a star; ? = inconclusive; · = no result given; ! = not active in a repeat; [ ] = dose if it differs, or a comment. Unless noted, calls come from the whole dose curve; as a rule, active = well fitted curve in the direction sought with a large enough effect; inconclusive = small, poorly fitted or top-dose-only effect, or another doubt; inactive = no such curve, though single readings can be large; an effect the other way counts as inactive or inconclusive. Unless noted, % is set by controls: 0 for no effect and ±100 for the full control effect.

SMILES	IMPase inh	ALDH1A1 block	IMPase Li inh	12-hLO inh	PNC assembly inh	HPGD inh
Cn1ncc(N=Cc2ccc([N+](=O)[O-])cc2)c1C(=O)Nc1ccccc1	·	0%	8%	·	·	·
COc1ccc(C(=O)C[n+]2cn(C(F)F)c3ccccc32)c(F)c1	·	10µM*	-7%	·	·	·
CC1(C)CC(=O)c2sc(NC(=O)Cc3cccs3)nc2C1	0	0.79µM*	?	2%	187	-24%
Cc1nnc(SCC(=O)c2ccc([N+](=O)[O-])cc2)s1	·	?	4%	·	·	·
COC(=O)c1cn(-c2ccccc2)nc1-c1ccccc1	5	-11%	0%[38.3 µM]	7%	6	-11%
Cc1cc(C)cc(NC(=O)C(=O)NC(C)c2ccccc2)c1 (configuration not stated)	-7	·	·	·	·	·
COc1ccc2c(c1)O[C@@H](c1ccc3c(c1)OCO3)[C@H](OC(=O)NS(=O)(=O)c1ccc(F)cc1)C2=O	·	?	11%	·	·	-13%
Cc1ccc2nc(C3CCN(CC(=O)Nc4ccc5c(c4)OCCO5)CC3)[nH]c2c1	-7	22µM*	21%[38.3 µM]	1%	-19	-5%
NC(=O)c1ccc(NC(=O)COC(=O)/C=C/c2cccs2)cc1	·	2%	3%	·	·	·
O=C(Nc1ccccc1)N1CC[C@@]2(CCCN(C(=O)c3cc(C(F)(F)F)cc(C(F)(F)F)c3)C2)C1	·	2%	-7%	-1%	·	-4%
CC(C)(C)c1cc(CNC2CS(=O)(=O)C[C@@H]2O)cc(C(C)(C)C)c1O (some centres not stated)	2	13µM*	-11%[38.3 µM]	-27%	10	-3%
O=C(NO)c1ccccc1O	·	4%	0%	-5%	0	-7%
Cc1oc(-c2ccccc2F)nc1CS(=O)CC(=O)NCc1cccs1 (configuration not stated)	0	-3%	-8%[38.3 µM]	7%	1	-6%
COc1ccc(-n2nnc3c(SCC(=O)Nc4ccc5c(c4)OCCO5)ncnc32)cc1	-10	?	4%[38.3 µM]	-3%	-83*	-18%
COC(=O)[C@@]1(Cc2ccccc2)[C@H]2c3cc(C(=O)N4CCCC4)n(CCc4ccccn4)c3C[C@H]2CN1C(=O)c1ccccc1	·	-3%	-11%	-1%	·	-5%
O=C(c1ccncc1)N1CCC2(CC1)CCN(c1ccncc1)CC2	·	-4%	28%	0%	·	-3%
Cc1cc(C)nc(SCC(=O)c2cc3ccccc3oc2=O)n1	8	14µM*	17%[38.3 µM]	-19%	-29	18µM*
O=C(NNS(=O)(=O)c1ccccc1[N+](=O)[O-])c1ccc(O)cc1	4	3.2µM*	43%[38.3 µM]	-8%	-25	13µM*
N#C/C(=C(\O)C(=O)O)c1ccc(-c2cccc3ccccc23)cc1	·	2%[13.5 µM]	-3%	4%[11.4 µM]	·	-3%
Cc1ccc(NC(=S)N/N=C2\CC3CC=CC23)c(C)c1 (configuration not stated)	·	25µM*	-7%	·	·	·
O=C(CN(Cc1ccc2c(c1)OCO2)C(=O)CNS(=O)(=O)c1ccccc1)NCc1ccco1	-2	4.5µM*	3%[38.3 µM]	-2%	-27	-9%
C(=N\N(Cc1ccccc1)c1ccccc1)/c1ccco1	·	14µM*	18%	·	·	·
COC(=O)CC1=NN(c2ccc(OC)cc2)C(=O)/C1=C\c1ccc(Cl)cc1	·	-11%	-1%	-11%	?	25µM*
CNCC[C@H](Oc1ccccc1OC)c1ccccc1	12	1%	11%	-2%	·	6%
COc1ccc(C(=O)CSc2nc3ccccc3n2CC(=O)c2ccccc2)cc1	11	25µM*	14%[38.3 µM]	-5%	?	-5%
SMILES	IMPase inh	ALDH1A1 block	IMPase Li inh	12-hLO inh	PNC assembly inh	HPGD inh
CCOc1ccccc1NC(=O)CSc1ccc([N+](=O)[O-])cc1	·	20µM*	13%	·	·	·
O=c1c(O)c(-c2ccc(O)cc2)oc2cc(O)cc(O)c12	20	-6%[20.9 µM]	34%	-8%	·	28µM*!
Cc1ccc2nc(C)c(C(=O)NN=C3CCCCCC3)n2c1	·	7.9µM*	11%	·	·	·
CCOc1ccccc1-c1c2cc(O)c(=O)cc-2oc2cc(O)c(O)cc12	?	20µM*	35%	-30%	-83*	18µM*
Cc1onc(-c2cccc(Cl)c2Cl)c1C(=O)O/N=C(\N)c1ccc([N+](=O)[O-])o1	·	5µM*	·	·	·	·
COc1ccccc1Nc1nnc(SCC2CCCCO2)s1 (configuration not stated)	·	32µM*	24%	·	·	·
CSc1ccc(S(=O)(=O)NCCSC(C)(C)C)cc1	-1	7.9µM*	20%[38.3 µM]	-11%	-14	-12%
COc1ccc(-n2cc(-c3ccc(OC)c(OC)c3)[nH]c2=S)cc1	·	?	-4%	·	·	·
O=C(c1ccc(F)cc1F)C1CCN(c2ccc([N+](=O)[O-])cn2)CC1	·	20µM*	·	·	·	·
COc1cccc(C2CC(=O)Nc3cc4c(cc32)OCCO4)c1OC(C)C (configuration not stated)	5	11%	20%[38.3 µM]	-10%	12	-10%
COC(=O)N1CCN(c2ccc(Cl)c(Cl)c2)CC1	7	2%	28%[38.3 µM]	-12%	-102*	-20%
O=C(c1ccccn1)N(c1ccccc1)C1(C(=O)NC2CCCCC2)CCCCC1	·	5%	5%	·	·	·
CC(C)c1ccc(/C=C/C(=O)NCCC2=CCCCC2)cc1	13	4.5µM*	18%	?	?	-25%
C/C=C/Cn1c(N2CCCCCC2)nc2c1c(=O)[nH]c(=O)n2C	7	?	-16%[38.3 µM]	-1%	?	-17%
O=C1c2ccccc2CN1CCSC(=S)N1CCSCC1	·	10µM*	15%	·	·	·
CCc1nnc2c3ccccc3nc(Nc3cc(C)cc(C)c3)n12	7	·	·	·	·	·
Cc1cc(C)cc(OCC(=O)Nc2cccc3cccnc23)c1	-12	·	·	·	·	·
CC(=O)OCC(=O)Nc1ccc(Cl)cc1Cl	6	1%	-8%[38.3 µM]	-2%	11	20µM*
CC12CN(Cc3ccccc3)CC(C)(CN(Cc3ccccc3)C1)C2=O	·	4%	-3%	·	·	·
CCCCCCCCCCCCCCCCOCC(CO)OC (configuration not stated)	·	1%	19%	-3%	·	-6%
Cc1ccc2c(c1)/C(=N/N1C(=O)c3ccccc3C1=O)C(=O)N2	·	-7%	5%	1%	-25	-6%
CCC#CCOCC(=S)Nc1ccccc1	·	6%	-6%	2%	·	-15%
